Most compounds without a hit are left out; they make up all but 11% or so of the library.
Sfp inh – Sfp phosphopantetheinyl transferase inhibition | Q9F4F7 | Biochemical Sfp PPTase activity, qHTS | Potency, µM, inactives show largest response in the series, negative = inhibition, hits mostly inhibitors | 310,000 tested, 3.5% active;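 note: the enzyme is Sfp with the accession as filed and its product quenches rhodamine fluorescence; potency is the fitted concentration of half-maximal effect; 0% = enzyme reaction without inhibitor and -100% = no enzyme wells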
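Fluorescence-quenching assay with 15 nM Sfp, 5 uM rhodamine-CoA and 12.5 uM BHQ-2-labelled ybbR peptide in pH 7.6 Hepes/MgCl2 buffer. Enzyme was pre-incubated with compound for 15 min at room temperature. Rate was taken from the 30-min fluorescence change (525/598 nm).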
FBPA coupling cs – inhibits coupling enzyme system, counter-screen for aldolase hits. coupling enzyme system counterscreen, AmpLite Red fluorescence. activity change, negative = inhibition, % at 58.2 µM, hits read low. 290,000 tested, 0.67% active. AID 2472; in the data active = activity change below about -30%
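First, compound is pin-transferred into glyceraldehyde-3-phosphate coupling-enzyme reagent at 57.5 uM final and held 10 min at RT. Next, substrate, coupling system and AmpLite Red are added. After 20 min RT, fluorescence (525/598 nm) is read.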
G9a inh – G9a (human) methyltransferase inhibition; Q96KQ7; G9a H3K9 monomethylation, AlphaScreen, 2 h; Potency, µM (doses to about 102 µM), for inactives: at the top dose activity, negative = inhibition, hits mostly inhibitors; 350,000 tested, 8.8% active; AID 504332; note: potency is the fitted concentration of half-maximal effect; nearly all actives have a fitted effect of over 75% in size
Target sequence (Q96KQ7 913-1193 limits assumed): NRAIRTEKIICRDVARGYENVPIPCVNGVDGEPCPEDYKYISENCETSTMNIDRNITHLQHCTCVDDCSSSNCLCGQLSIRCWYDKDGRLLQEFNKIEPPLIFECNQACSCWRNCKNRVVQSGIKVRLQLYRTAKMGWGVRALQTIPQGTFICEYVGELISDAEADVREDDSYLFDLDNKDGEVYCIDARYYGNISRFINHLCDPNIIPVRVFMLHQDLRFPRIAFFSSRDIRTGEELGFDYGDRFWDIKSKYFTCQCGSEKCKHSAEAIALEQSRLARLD
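Chemiluminescent proximity detection of H3K9 monomethylation, read after 10 min bead incubation in the dark. Reaction: 20 nM G9a, 500 nM biotin-H3K9 peptide, 20 uM SAM cofactor, 2 h, room temperature, following 15 min enzyme-compound preincubation.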
Tau fibril ThT – inhibitors of human tau fibril formation, thioflavin T binding. recombinant tau K18 P301L, heparin-induced fibrillization, ThT fluorescence. Potency, µM (doses to about 57.4 µM), for the others: at the highest dose activity, negative = inhibition, usual class: inhibitors. 270,000 tested, 2.1% active. AID 1460; note: potency is the fitted concentration of half-maximal effect; nearly all actives have a fitted effect of over 55% in size
Target sequence (P10636 561-689 P618L limits assumed): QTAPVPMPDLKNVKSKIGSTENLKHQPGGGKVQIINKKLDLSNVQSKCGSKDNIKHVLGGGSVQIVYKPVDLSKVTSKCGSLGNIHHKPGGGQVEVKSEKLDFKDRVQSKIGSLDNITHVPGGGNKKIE
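Recombinant human tau K18 fragment […] carrying P301L, 15 uM unlabeled plus 0.24 uM Alexa 594-labeled, was fibrillized with 20 uM heparin in 100 mM sodium acetate pH 7 for 6 hr at 37 C; 30 uM ThT fluorescence read after 1 hr.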
Tau fibril FP – blocks human tau fibril formation measured by polarization. Potency, µM (top dose mostly 57.7 µM), inactives show top-dose activity, negative = inhibition, most hits filed as inhibitors. K18 P301L tau heparin fibrillization, Alexa594 FP, 6 h. 280,000 tested, 0.39% active. P10636; note: potency is the fitted concentration of half-maximal effect; nearly all actives have a fitted effect of over 55% in size
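Steps: dispense K18 P301L tau (15 uM plus 0.24 uM Alexa 594 tracer, final) in pH 7 sodium acetate; add compound; add heparin (20 uM final); incubate 6 hr, 37 C; add ThT (30 uM final); after 1 hr ambient, read FP.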
Tau fluor cs – counter-screen for tau fibril formation inhibitors; tau K18 P301L (four-repeat tau fragment) Alexa594 fluorescence, heparin fibrillization; Potency, µM (highest dose often 57.7 µM), without a hit: at the top dose activity change, negative = decrease; 280,000 tested, 0.93% active; AID 1463; note: potency is the fitted concentration of half-maximal effect; nearly all actives have a fitted effect of over 55% in size
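Human K18 P301L tau (15 uM unlabeled plus 0.24 uM Alexa 594-labeled, final) in 100 mM sodium acetate pH 7 was mixed with compound and 20 uM heparin and incubated 6 hr at 37 C.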
An asterisk follows results filed as active; ? = inconclusive; . = no result given; ! = a repeat was not active; [ ] = another dose, or the depositor's remark. Unless noted, calls come from the whole dose curve; as a rule, active = well fitted curve in the direction sought with a large enough effect; inconclusive = small, poorly fitted or top-dose-only effect, or another doubt; inactive = no such curve, though single readings can be large; an effect the other way counts as inactive or inconclusive. Unless noted, % is set by controls: 0 for no effect and ±100 for the full control effect.

SMILES	Sfp inh	FBPA coupling cs	G9a inh	Tau fibril ThT	Tau fibril FP	Tau fluor cs
CC[C@H](C)[C@H](NC(=O)[C@H](CCCN=C(N)N)NC(=O)[C@H](CCCN=C(N)N)NC(=O)[C@H](CC(C)C)NC(=O)[C@H](Cc1ccccc1)NC(=O)CNC(=O)CNC(=O)[C@@H](N)Cc1ccc(O)cc1)C(=O)N[C@@H](CCCN=C(N)N)C(=O)N1CCC[C@H]1C(=O)N[C@@H](CCCCN)C(=O)N[C@@H](CC(C)C)C(=O)N[C@@H](CCCCN)C(=O)O	?	3	37%[59 µM]	0%	1%	-3%
CCOc1cc(CN2CCN(C(=O)Cc3ccccc3)CC2)ccc1OC	-13%	-1	.	.	.	.
Fc1cccc(C2NCc3ccccc3-n3cccc32)c1 (configuration not stated)	6%	-1	50µM*	.	.	.
OC(CNC1CCCCCCC1)c1ccccc1 (configuration not stated)	-11%	2	14µM*	-8%	-5%	-4%
COc1ccc(C(=O)Nc2ccc(S(=O)(=O)N(Cc3ccccc3)c3ccccc3)cc2)cc1	.	.	-5%[59 µM]	?	16µM*	?
N#CC1=C(N)Oc2c(c(=O)oc3ccccc23)C1c1ccc([N+](=O)[O-])o1 (configuration not stated)	?	-8	.	10µM*	?	-27%
O=C1NC(=O)C(=Cc2ccc(OCC(=O)N3CCOCC3)cc2)C(=O)N1	?	-3	?	?	?	-5%
CNC(C(=O)c1ccccc1)C(OC(C)=O)c1cccc([N+](=O)[O-])c1 (configuration not stated)	22%	0	50µM*	-14%	10%	-11%
OCC(O)Cc1ccc2c(c1)OCO2 (configuration not stated)	5%	0	-19%[2.33 µM]	-4%	-2%	-7%
CCN(CC)C(=O)c1ccc2c(c1)C1C=CCC1C(C(=O)O)N2 (configuration not stated)	11µM*	-20	1.6µM*	.	.	.
O=C1NC(=O)N(CC2CCCO2)C(=O)/C1=C/c1cccs1 (configuration not stated)	79µM*	4	8%[12.7 µM]	-16%	3%	-5%
O=[N+]([O-])c1cc(Cl)c(O)c(-[n+]2c(-c3ccccc3)cc(-c3ccccc3)cc2-c2ccccc2)c1	-5%	0	50µM*	.	.	.
CC[C@@]1(O)C(=O)OCc2c1cc1n(c2=O)-c2cc3ccccc3nc2C1	1%	-4	23%[59 µM]	-5%	2%	2%
NC1CCCCC1N=Cc1c(O)n(CCc2ccc(F)cc2)c(=O)[nH]c1=O (configuration not stated)	3%	-20	1µM*	-13%	-8%	-11%
C=CC[n+]1c(-c2ccc(C)cc2)csc1Nc1c(C)n(C)n(-c2ccccc2)c1=O	-1%	-2	18µM*	-3%	7%	1%
CCOC(=O)COc1ccc(/C=C2\C(=O)NC(=S)N(c3ccc(OC)cc3)C2=O)cc1OC	45µM*	5	?	.	.	.
Cc1cc(OC(=O)N(C)C)nn1C(=O)N(C)C	-11%	-1	.	.	.	.
CC1=NN(c2ccccc2)C(=O)C1/C=C1\C(=O)NC(=O)N(c2cc(C)cc(C)c2)C1=O (configuration not stated)	-18%	19	?	0%	1%	0%
O=c1[nH]c(O)c(/C=C2\C=NN=C2c2ccccc2)c(=O)[nH]1	50µM*	2	50µM*	?	-8%	-11%
CCc1n[nH]c(CCN)n1	-16%	3	56µM*	-13%	-7%	-12%
CC[C@]1(O)CC(O[C@@H]2CC(N(C)C)C(O)C(C)O2)c2c(cc3c(c2O)C(=O)c2c(O)cccc2C3=O)C1C(=O)OC (some centres not stated)	-4%	-25	?	8.9µM*	4%	?
CC1=CC(=C2C(=O)NC(=S)NC2=O)C=C(C(F)(F)F)N1Cc1ccccc1	8%	-6	79µM*	-16%	-5%	-8%
CN1C2CCC1/C(=C/c1ccccn1)C(=O)/C2=C\c1ccccn1	?	4	?	4.5µM*	?	-1%
CCCCn1c(NC(=O)c2ccc(Br)o2)c(C(=O)OCC)c2nc3ccccc3nc21	-30%	-44*	?	?	?	-10%
COc1ccc(OCC(=O)N2CCN(Cc3c[nH]c4ccccc34)CC2)cc1	-15%	1	3.5µM*	-19%	8%	-17%
SMILES	Sfp inh	FBPA coupling cs	G9a inh	Tau fibril ThT	Tau fibril FP	Tau fluor cs
O=C(O[C@@H]1Cc2c(O)cc(O)cc2O[C@@H]1c1cc(O)c(O)c(O)c1)c1cc(O)c(O)c(O)c1	11µM*	-6	1.8µM*	13µM*	?	14µM*[quencher]
O=C(CN1CCCCC1)c1ccccc1F	16%	0	25µM*	-7%	-13%	-7%
COc1cc(CC(=O)OCC2=C[C@H]3[C@@H]4C(C)(C)[C@]4(OC(C)=O)[C@H](OC(=O)Cc4ccccc4)[C@@H](C)[C@]3(O)[C@@H]3C=C(C)C(=O)[C@@]3(O)C2)ccc1O	-2%	-5	?	?	?	?
CN1C(=O)C(Cc2ccc(OCc3ccccc3)cc2)C(=O)N(C)C1=O	-27%	15	79µM*	.	.	.
Cc1ccc2c(c1)C1CN(C)CCC1N2C(=O)Cc1cccs1 (configuration not stated)	12%	-2	79µM*	-5%	-9%	-2%
C=CCn1c(O)c(/C(C)=N/NC(=S)Nc2ccccc2)c(=O)[nH]c1=O	35µM*	2	-124%[59 µM]	?	-7%	?
CN1CCC(c2c[nH]c3ccccc23)C1 (configuration not stated)	-3%	-1	-39%[59 µM]	-17%	0%	-10%
CC[C@H](/C=C/[C@@H](C)[C@H]1CC[C@H]2C3CC=C4C[C@@H](O)CC[C@]4(C)C3CC[C@]12C)C(C)C (some centres not stated)	34%	0	.	7%	5%	5%
O=C(Oc1ccccc1)N1CCC2(CC1)CN(Cc1ccncc1)C2	5%	3	37%[12.7 µM]	.	.	.
CC(=O)c1cccc(NC(=O)CSc2ncc3c(n2)-c2cc(Cl)ccc2N(Cc2ccccc2)S3(=O)=O)c1	.	.	-5%[59 µM]	?	?	?
C=CCNC(=S)/N=C/c1c(O)[nH]c(=O)[nH]c1=O	45µM*	-2	.	?	?	-13%
CCOC(=S)SSC(=S)OCC	5.6µM*	.	?	.	.	.
O=C(Cc1ccccc1)N1CCN(Cc2c[nH]c3ccccc23)CC1	0%	-1	-12%	-2%	3%	-1%
CCOC(=O)C1=C(C)c2ccccc2OC1(C(=O)OCC)c1ccccc1 (configuration not stated)	10%	-7	21%	-21%[81.4 µM]	6%[81.3 µM]	-14%[81.3 µM]
CC[C@H]1CN2CCc3cc(OC)c(OC)cc3[C@H]2C[C@@H]1C[C@@H]1NCCc2cc(OC)c(OC)cc21	11%	2	20%[59 µM]	-13%	?	-19%
C[N+]1(C)C2CC[C@H]1CC(OC(=O)[C@@H](CO)c1ccccc1)C2 (some centres not stated)	8%	.	-3%[59 µM]	.	.	.
c1ccc2nc(N3CCNCC3)ccc2c1	-9%	-1	11µM*!	-4%	3%	-3%
O=C1CC2OCC=C3CN4CCC56c7ccccc7N1C5[C@H]2[C@H]3C[C@H]46 (some centres not stated) (tested in a mixture with another compound)	22%	.	-34%[12.7 µM]	.	.	.
O=C1NC(=S)NC(=O)C12C(c1ccc(F)cc1)NC(=S)NC2c1ccc(F)cc1 (configuration not stated)	40µM*	4	?	-11%	7%	2%
CC[C@H]1CN2CC[C@@H]1C[C@H]2[C@@H](O)c1ccnc2ccc(OC)cc12	22%	3	6%[21.5 µM]	.	.	.
O=[N+]([O-])c1ccc([As](=O)(O)O)cc1	5%	.	?	.	.	.
